Most compounds without a hit are left out; they make up all but 2.5% or so of the library.
ASK1 primary = ASK1 kinase inhibitors, primary screen, biochemical, AlphaScreen. AID 1159602, 2016. hit rate 0.99% among 22,000. AlphaScreen MKK6 phosphorylation by ASK1, luminescence. Mitogen-activated protein kinase kinase kinase 5 (Homo sapiens), Q99683. inhibition, % at 7.44 µM; in the data active = inhibition above about 35%;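 also: 0% = median of compound wells and 100% = no enzyme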
ULK1 primary = ULK1 kinase inhibitors, primary screen, biochemical, AlphaScreen | Serine/threonine-protein kinase ULK1 (Homo sapiens), O75385 | AlphaScreen Atg13 phosphorylation by ULK1, luminescence | inhibition, % at 5.96 µM | hit rate 1.9% among 30,000 | AID 1259251, 2017; in the data active = inhibition above about 43%;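 also: 0% = median of compound wells and 100% = no enzyme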
* = called active by the depositor; . = no result shown.

SMILES | ASK1 primary | ULK1 primary
O=C(Nc1ccc(N2CCOCC2)cc1)c1cccc(-n2cc(Nc3cscc3-c3ccccc3)cn2)c1 | 18.6 | 6.3
COc1ccc(-c2nc(Nc3ccc(N4CCOCC4)cc3)c3ncn(C(C)C)c3n2)cn1 | 30.5 | 25.0
CC(=O)Nc1ccc(Nc2cc(-c3cccc(N)c3)nc(N)n2)cc1 | -3.1 | -1.6
CS(=O)(=O)Nc1ccc(-c2ccnc(Nc3ccc(-n4cncn4)cc3)n2)cc1 | 7.1 | 67.2*
Cc1cc(NCCN2CCOCC2)nc(NCCCN2CCCC2=O)n1 | 3.8 | 25.5
Cc1ncc(CSSCc2cnc(C)c(O)c2CO)c(CO)c1O | . | 46.6*
OCCNc1ccnc(-c2ccc(N3CCOCC3)nc2)n1 | -7.5 | 12.4
O=C(OCC1(COC(=O)c2cccnc2)CCCC(COC(=O)c2cccnc2)(COC(=O)c2cccnc2)C1O)c1cccnc1 | . | 45.3*
CC12CC[C@@H]3c4ccc(OS(=O)(=O)O)cc4CC[C@H]3[C@@H]1CCC2=O (stereo not given in full) | . | -20.7
CNC(=O)c1cc(F)ccc1Nc1cc(Nc2ccc(N3CCCC3=O)cc2)ncc1C(F)(F)F | 11.8 | 73.1*
Cc1cncc2c(S(=O)(=O)N3CC[C@H](NC(=O)CNC(=O)OC(C)(C)C)C3)cccc12 | -17.7 | -5.0
c1ccc(Nc2nc(Nc3ccc(N4CCOCC4)cc3)nc3c2ncn3-c2ccsc2)cc1 | 28.8 | 41.1
COc1cc2nc(Nc3ccncc3)nc(Nc3ccc(N4CCOCC4)cc3)c2cc1OC | 42.2* | -4.3
Cn1c(Nc2nccc(NCc3nc4ccccc4[nH]3)n2)nc2ccccc21 | -8.4 | -6.0
Cc1cnc(CNC(=O)c2ccc3cncc(-c4ccccc4)c3n2)cn1 | . | 1.7
Cc1cnc(-c2ccccc2)nc1Nc1ccc(N2CCOCC2)cc1 | 12.7 | 8.7
O=C(Nc1ccc(N2CCOCC2)cc1)C1CCN(c2ccc(Nc3ccc(C(F)(F)F)cc3)nn2)CC1 | 15.8 | 24.5
COc1cc2nc(-c3csc4ccccc34)nc(Nc3ccc(N4CCOCC4)cc3)c2cc1OC | 28.9 | -28.2
COc1ccc(-c2nc(NCc3cccc(C(F)(F)F)c3)c3ncn(Cc4ccc(C(F)(F)F)cc4)c3n2)cc1 | -6.6 | -19.1
Cn1c(Nc2cc(NC3CC3)ncn2)nc2ccccc21 | -10.4 | 9.3
FC(F)(F)c1ccc(Cn2cnc3c(NCc4cccc(C(F)(F)F)c4)nc(N4CCN(Cc5ccc6c(c5)OCO6)CC4)nc32)cc1 | 28.7 | 15.4
Cc1cnc(Nc2ccc3ncccc3c2)nc1NC1CC1 | 7.6 | 70.8*
CC(=O)c1cccc(-c2nc(Nc3ccc(N4CCOCC4)cc3)c3ncn(C(C)C)c3n2)c1 | 24.5 | 55.7*
Cc1ncn(-c2ccc(Nc3ncc4cccc(-c5cccnc5)c4n3)cc2)n1 | 9.2 | 10.0
COc1cc2nc(-c3ccc(N4CCOCC4)nc3)nc(Nc3cc(OC)c(OC)c(OC)c3)c2cc1OC | 0.9 | -5.5
SMILES | ASK1 primary | ULK1 primary
CC(C)n1cnc2c(Nc3ccc(N4CCOCC4)cc3)nc(Nc3cccc(N(C)C)c3)nc21 | 35.1 | 20.1
CNC(=O)c1ccccc1Nc1cc(Nc2ccc3c(c2)CC(=O)N3)ncc1C(F)(F)F | 0.0 | 73.2*
O=C(NCCCN1CCCC1=O)c1ccnc(Nc2cnccn2)c1 | -10.9 | 9.9
CC(C)n1cnc2c(Nc3ccc4c(c3)OCO4)nc(Nc3ccc(-n4ccnc4)cc3)nc21 | 26.0 | 55.0*
c1cncc(CNc2nc(NCc3nc4ccccc4[nH]3)c3ncn(-c4ccsc4)c3n2)c1 | -9.7 | 23.6
Cc1nn(C(=O)c2ccc3c(c2)OCO3)c(C)c1S(=O)(=O)N1CCC(C)CC1 | . | 4.0
c1ccc(Nc2cc(Nc3ccncc3)ncn2)cc1 | 19.7 | 61.0*
Nc1nc(NCc2ccccc2)cc(N2CCCC2CO)n1 (stereo not given) | 5.6 | 6.0
Cc1ccccc1NC(=O)Cn1cnc2ccccc2c1=O | . | -6.5
CC(C)n1cnc2c(NCc3ccccc3)nc(Nc3nccc4ccccc34)nc21 | -0.2 | 0.7
Cc1cc(Nc2ccc(N3CCOCC3)cc2)nc(N2CCC(N3CCOCC3)CC2)n1 | -11.0 | -1.6
Cc1ncn(-c2ccc(Nc3ncc4ccccc4n3)cc2)n1 | -24.6 | 43.5*
CC(=O)Nc1ccc(Nc2nc(-c3ccc(C(N)=O)cc3)nc3c2ncn3C(C)C)cc1 | 5.7 | 74.9*
Nc1n[nH]c2c(Br)cc(NC(=O)C3COc4ccccc4O3)cc12 (stereo not given) | -26.3 | 57.9*
Cn1nccc1Nc1ccc(-n2cc(CC(=O)Nc3ccc4c(c3)OCO4)c3ccccc32)nn1 | 21.5 | 30.3
NC(=O)c1ccc(-c2nc(C(=O)Nc3ccc(Oc4ccccc4)cc3)cs2)cc1 | -6.1 | 29.7
CCN(CC)c1nc(NCc2ccccc2)nc(NCc2cccnc2)n1 | -18.0 | -14.4
CC(C)n1cnc2c(NCc3cccnc3)nc(Nc3ccncc3)nc21 | -3.8 | -6.5
CCCNc1nc(Nc2cccc(N(C)C)c2)nc2c1ncn2Cc1ccc(C(F)(F)F)cc1 | 18.3 | 15.3
c1ccc(-c2nc3ncnc(Nc4ccc(N5CCOCC5)cc4)c3[nH]2)cc1 | 14.7 | -1.2
O=C(NCCN1CCOCC1)c1ccc2nc(NCc3ccc4c(c3)OCO4)sc2c1 | 0.4 | 5.1
CNC(=O)c1cc(F)ccc1Nc1cc(Nc2cc(-c3cncnc3)nc(C)n2)ncc1C(F)(F)F | 9.1 | 58.2*
Nc1nc(-c2ccc(N3CCOCC3)nc2)nc2c1ncn2Cc1ccc(C(F)(F)F)cc1 | -3.1 | -28.3
